From PubChem BioAssay
PABP FP inh – blocks human PABP binding to poly(A) RNA. P11940. fluorescence polarization. inhibition, % at 35 µM. 290,000 tested, 1% active;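 also: calls also rest on retests at 20 µM and on dose response follow-up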
PABP1 MLLE inh – inhibitors of microRNA-mediated deadenylation, human PABP1 MLLE binding | GST-MLLE / FITC-PAM2 fluorescence polarization | inhibition, % at 20 µM | 360,000 tested, 0.36% active | AID 588489; in the data active = inhibition above about 35%, passing the limit was not always enough
eIF4H FP inh – inhibitors of RNA binding by human eIF4H; inhibition, % at 35 µM; 290,000 tested, 0.94% active; Q15056; eIF4H fluorescence polarization binding assay; AID 2012;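 also: calls also rest on retests at 20 µM and on dose response follow-up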
NRP1-CendR mod – modulators of CendR peptide binding to human neuropilin-1; FAM-RPARPAR peptide binding to NRP-1, fluorescence polarization; 360,000 tested, 0.85% active; inhibition, % at 25 µM;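 active = inhibition or corrected inhibition above about 18%, plus a signal ratio from 0.5 to 1.5, limit read from the data, passing the limit was not always enough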
Large screens that a line does not name were inactive. The list is not random: actives were taken first. Their share in the collection is about 2.1%. Unless noted, no rule for the calls is given here.

O=C(C[C@H]1C/C=C\C[C@@H](Cc2ccc(F)cc2)C(=O)O[C@H](c2ccccc2)CNC1=O)NCCO	NRP1-CendR mod 17.8 (no result: PABP FP inh, eIF4H FP inh)
CCCCn1c(CCNC(=O)c2ccco2)nc2ccccc21	none
CCOC(=O)c1nnn(-c2nonc2N)c1COc1ccccc1	PABP FP inh 112
c1ccn2c(SCc3ccc4c(c3)OCO4)nnc2c1	NRP1-CendR mod 24
CCCNC(=O)COC(=O)c1cc(-c2ccc(OC)cc2)nc2ccccc12	PABP FP inh 51
O=C(CN1CCCC1)Nc1sc2c(c1C(=O)Nc1ccc(Br)cc1)CCC2	none
OCCCn1c(C2CCCN2c2nc(-c3ccc(F)cc3)cs2)nc2cc(Cl)c(N3CCCCC3)cc21 (stereo unspecified)	none (no result: PABP FP inh, eIF4H FP inh)
CC(=O)NN1C(=O)/C(=C\c2ccc(O)cc2)SC1=S	PABP FP inh inconclusive, eIF4H FP inh inconclusive
CC1C2C(C)N(C)C(=O)N(C)C2N(C)C(=O)N1C (stereo unspecified)	PABP1 MLLE inh 53
Cc1cc(NC(=O)CSc2nccn2-c2cccc(Cl)c2)no1	PABP1 MLLE inh 69
COc1ccc(C(N)CCc2ccco2)cc1 (stereo unspecified)	PABP FP inh 24, eIF4H FP inh 50
CC(Sc1nnc(-c2cccnc2)o1)C(=O)NC1CCCC1 (stereo unspecified)	NRP1-CendR mod 22 (no result: PABP FP inh, eIF4H FP inh)
O=C(NC(=S)Nc1cccc2cccnc12)c1cccs1	PABP1 MLLE inh 48
Cc1ccc(S(=O)(=O)c2cc3ccccc3oc2=O)cc1	none
O=C1NC[C@@H](CCCCN2C[C@H](Cc3ccccc3)N(CC3CCCCC3)C(=O)C2=O)N(CC2CCCCC2)C1=O	none (no result: PABP FP inh, PABP1 MLLE inh, eIF4H FP inh)
CCC(Oc1ccccc1)C(=O)O/N=C(\N)c1ccc(OC)c(OC)c1 (stereo unspecified)	PABP FP inh 122.4, eIF4H FP inh active
CCCN(CC(=O)Nc1ccccc1C)C(=O)COc1ccc2c(c1)CCC2	none
CCC(=O)N1CCN(c2ccc(NC(=S)NC(=O)c3cccc([N+](=O)[O-])c3)cc2)CC1	PABP1 MLLE inh 43
CCOC(=O)c1cc(C)sc1/N=C/C1=C(O)CCCC1=O	PABP FP inh 0.3, eIF4H FP inh 55
Cc1ncc(C(O)c2ccccc2)n1Cc1ccccc1 (stereo unspecified)	none (no result: PABP FP inh, eIF4H FP inh)
CC1(C)Oc2cc3oc(=O)ccc3c3c2C2C1CCC(C)(O3)C2O (stereo unspecified)	none (no result: PABP FP inh, eIF4H FP inh)
CN(C)c1ncnc2c1ncn2C1CCCO1 (stereo unspecified)	NRP1-CendR mod 26.2 (no result: PABP FP inh, eIF4H FP inh)
O=C(c1n[nH]c2ccccc12)N1CCN(S(=O)(=O)c2ccc3ccccc3c2)CC1	NRP1-CendR mod 47.4
O=C(/C=C/c1ccco1)NC(=S)Nc1cc(C(F)(F)F)ccc1N1CCOCC1	PABP FP inh active
O=C(CSc1nnc2ccccn12)Nc1ccc2c(c1)OCO2	none
CC(C)(C)OC(=O)C[C@H]1C/C=C\C[C@@H](CC(=O)N[C@@H](CO)Cc2ccccc2)C(=O)NCCOC1=O	NRP1-CendR mod 35.9 (no result: PABP FP inh, eIF4H FP inh)
COCC(C)n1c(SCC(=O)Nc2ccc3c(c2)OCCO3)nc2ccccc2c1=O (stereo unspecified)	NRP1-CendR mod 22 (no result: PABP FP inh, eIF4H FP inh)
O=C(NC(=S)Nc1cccc(Cl)c1N1CCOCC1)c1cccs1	PABP1 MLLE inh 42
COc1ccccc1NS(=O)(=O)c1ccc(N/N=C/c2ccccc2OCC(=O)O)c([N+](=O)[O-])c1	none
CNc1sc(C(=O)c2ccccc2F)c(N)c1-c1nc2ccccc2s1	PABP1 MLLE inh 41
CCOC(=O)c1[nH]c2ccc(OC)cc2c1NC(=O)c1ccc2c(c1)OCO2	none
NCCCC[C@@H](C(=O)N1CCNCC1)n1cc(CN)nn1	none (no result: PABP FP inh, eIF4H FP inh)
CCOC(=O)CC1(NC(=O)c2cc(COc3cccc(OC)c3)on2)CCCCC1	none
COc1ccccc1CN(Cc1cc2cc(C)ccc2[nH]c1=O)Cc1nnnn1Cc1ccco1	none
CC(C)CC(N)c1cn([C@@H](CCC(=O)O)C(=O)N2CCNCC2)nn1 (stereo partly specified)	none
COc1ccccc1NS(=O)(=O)c1ccc(N/N=C/C=C/c2ccccc2[N+](=O)[O-])c([N+](=O)[O-])c1	NRP1-CendR mod 29
CCOC(=O)C(C(=O)NCc1ccc(F)cc1)c1ncc(C(F)(F)F)cc1Cl (stereo unspecified)	NRP1-CendR mod 25
Cc1cc(Oc2ccc(N)cn2)ccc1Cl	PABP FP inh 9.2, eIF4H FP inh inconclusive
CCCCNC(=O)C(CC)(ONc1ccccc1C(F)(F)F)c1ccccc1 (stereo unspecified)	none (no result: PABP FP inh, eIF4H FP inh)
O=C(N/N=C/c1sc(=O)[nH]c1-[n+]1ccccc1)c1ccccc1[O-]	PABP1 MLLE inh 61.2
CC(C)(C)n1cc(S(=O)(=O)c2ccccc2)[nH]c1=O	PABP FP inh 81.3, eIF4H FP inh active
COc1ccc(N(CC(=O)NCCSCc2ccco2)S(=O)(=O)c2ccccc2)cc1	none
Cc1ccc([C@H]2C[C@@H](O)[C@H](n3cc(-c4ccc(F)cc4)nn3)CN2C(=O)c2cccs2)cc1	none (no result: PABP FP inh, eIF4H FP inh)
CC(OC(=O)C1CCCC1)C(=O)Nc1ncc(Cl)cc1Cl (stereo unspecified)	NRP1-CendR mod 22 (no result: PABP FP inh, eIF4H FP inh)
S=C(Nc1ccccc1)Nc1nc2ccccc2n1CCOc1ccccc1	none
O=S(=O)(NC1CC1)c1ccc(S(=O)(=O)N2CCC3(CC2)OCCO3)cc1	none
CCCc1cc(=O)oc2c(CN3CCCC3)c(O)ccc12	none
Cc1c(O)ccc2cc(S(=O)(=O)c3ccccc3)c(=O)oc12	PABP1 MLLE inh 43.9
Cc1ccc2c(c1)-c1c(ssc1=S)C(C)(C)N2C(=O)CSc1nncn1C	PABP FP inh 56, eIF4H FP inh 2.4
Cc1ccsc1CN(C)CC(=O)N(C)CC(=O)Nc1c(Cl)cccc1Cl	none (no result: PABP FP inh, eIF4H FP inh)
CCOC(=O)C1(C)CCN1C(=O)c1ccc(N(C)C)cc1 (stereo unspecified)	none (no result: PABP FP inh, eIF4H FP inh)
CCOC(=O)/C=C1\SCC(=O)N1CC(=O)NC1CCCCC1	none
Cc1ccc(C)c(OCC(=O)N/N=C\c2cccn2C)c1	NRP1-CendR mod 35.4
CCOc1nc(-c2ccccc2)c2cc(C)ccc2n1	NRP1-CendR mod 20
O=C(O)c1cccc(S(=O)(=O)Nc2ccccc2Oc2ccccc2)c1	none (no result: PABP FP inh, eIF4H FP inh)
COc1cc2c(cc1OC)C(c1ccc([N+](=O)[O-])cc1)NC(=O)C2 (stereo unspecified)	none
Cc1cccc(NCC(=O)N/N=C\c2cccc(Oc3ccccc3)c2)c1	none
O=C(COC(=O)CCN=C1NS(=O)(=O)c2ccccc21)NNC(=O)c1ccc(Cl)cc1	none (no result: PABP FP inh, eIF4H FP inh)
NC(=O)C1CCCN(C(=O)c2ccc3nc(Cc4cccc(Cl)c4)oc3c2)C1 (stereo unspecified)	NRP1-CendR mod 27
CCCCCn1c(N2CCN(c3cccc(Cl)c3)CC2)nc2c1c(=O)[nH]c(=O)n2C	NRP1-CendR mod 28
Cn1cc(/C=C(\C#N)C(=O)Nc2ncc(Cc3ccc(Cl)cc3)s2)c2ccccc21	PABP FP inh active, eIF4H FP inh 62.9
C[C@@H]1CN([C@H](C)CO)C(=O)CCCn2nncc2CO[C@H]1CN(C)S(=O)(=O)c1cn(C)cn1	NRP1-CendR mod 27 (no result: PABP FP inh, eIF4H FP inh)
COC(=O)c1ccc(COC(=O)c2ccc(CS(=O)(=O)c3ccc(C)cc3)cc2)cc1	none
Cc1cc(C)nc(SCC(=O)O)n1	none
COc1cc(CCC(=O)OCC(=O)Nc2ccc(F)cc2F)cc(OC)c1OC	none
